# Assay results published in PubChem BioAssay AID1259422 (The Scripps Research Institute Molecular Screening Center, 2018).
# Where “and” joins values, the source holds several entries; their conditions need not be identical. Equal entries are not always repeated. In all, about 640,000 compounds went through this assay and about 9,300 (1.5%) were called active. The full list was thinned out, with actives kept by preference. A number with no mark means an inactive call. Cut-off read from the data, not from the text of the source: active = inhibition above about 32%; inactive = the rest.
# Experiment: TEAD-YAP interaction inhibition, primary screen, TEAD-YAP interaction inhibitor project, luminescence, HEK-TIYL cells (AID 1259422);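 note: 0% = median of test compound wells and 100% = reference inhibitor wells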
# Conditions: TEAD-Gal4/YAP UAS-luciferase luminescence, at 9.12 µM, active compounds read high
row,SMILES,inhibition
1,O=c1oc2cc(Cl)ccc2n1C(c1ccccc1)(c1ccccc1)c1ccccc1,-6.71%
2,O=C(O)c1cc(N2C(=O)/C(=C/c3ccc(O)cc3)SC2=S)ccc1O,1.88%
3,CCS(=O)(=O)Nc1cccc(N2CCC(NCCn3nc(C)cc3C)CC2)c1,2.36%
4,Cc1c(C(=O)NCC2CCCO2)sc2ncn(Cc3ccccc3F)c(=O)c12 (stereo not given),2.38%
5,COc1cccc(-c2cnnc(N(C)CCC3CCOCC3)n2)c1,-25.5%
6,Cc1ccc(N2CCN(C(=O)c3c(F)cccc3Cl)CC2)nn1,-8.28%
7,CCCn1c(=S)[nH]c2cc(C(=O)NCCN(CC)CC)ccc2c1=O,12.2%
8,N#Cc1cnn(-c2nc3ccccc3[nH]2)c1N,-4.74%
9,CCNc1nc(NCCc2ccc(OC)cc2)c2ncn(Cc3ccc(C(F)(F)F)cc3)c2n1,12.1%
10,O=C(CCCN1CCc2ccccc2C(O)(c2ccccc2)C1)c1ccc(F)cc1 (stereo not given),-4.26%
11,O=C(N/N=C/c1ccc([N+](=O)[O-])o1)c1cc(Cl)ccc1O,2.15%
12,CC(=O)Nc1ccc(Nc2cc(Nc3ccccn3)nc(N)n2)cc1,-12.6%
13,COc1ccc(-c2noc(CCC(=O)N(C)C)n2)cc1,-26.2%
14,CCOc1cc(C2Nc3ccccc3C(=O)N2c2ccc(OC)cc2)ccc1O (stereo not given),-26.9%
15,CCCCOC(=O)C1=C(C)NC2=C(C(=O)CC(C)(C)C2)C1c1ccc(Cl)cc1Cl (stereo not given),1.21%
16,CC(=O)c1cccc(NC(=O)c2nn3c(C(F)(F)F)cc(-c4ccc(Br)cc4)nc3c2Cl)c1,2.9%
17,COc1ccc2[nH]cc(CCNC(=O)C3CCN(c4nc5ccccc5n4C)CC3)c2c1,34.1% (active)
18,O=C(/C=C/c1ccc2c(c1)OCCO2)c1ccc(O)cc1,63.9% (active)
19,c1ccc(-n2ncc3c(Oc4cccc5cccnc45)ncnc32)cc1,42.7% (active)
20,CCOC(=O)/C(N=Nc1cc(C(=O)O)cc(C(=O)O)c1)=C(\C)O,8.94%
21,C=CCOC(=O)N1CCC(C(=O)NC(c2ccc(F)cc2)c2ccccn2)CC1 (stereo not given),6.83%
22,CC(=O)NC1=NN(C(C)=O)C(C)(c2ccc(C)cc2)S1 (stereo not given),10.1%
23,Cc1cnc(-c2c(C)noc2C)nc1Nc1ccc(N2CCOCC2)cc1,-11.4%

row,SMILES,inhibition
1,CC(=O)c1ccc(OC(=O)c2ccccc2Cl)cc1,7.46%
2,Cc1ccc(-c2nc(CSCC(=O)N3CCC(C(N)=O)CC3)c(C)o2)cc1,10.6%
3,N#Cc1ccc(OCC(=O)Nc2ccc3c(c2)C(=O)c2ccccc2C3=O)cc1,-21.1%
4,COc1ccc(NC(=O)C(C)Oc2cc(C)cc(C)c2)cc1 (stereo not given),15.9%
5,COc1ccccc1C1C2=C(COC2=O)Nc2cc3c(cc21)OCO3 (stereo not given),54% (active)
6,Nc1nc(Nc2nccc3ccccc23)nc2c1ncn2-c1ccsc1,53.2% (active)
7,O=C(CCc1ccccc1)NCCn1ncc2c(N3CCN(c4ncccn4)CC3)ncnc21,-1.06%
8,O=C(Nc1ccc(-c2cn3ccccc3n2)cc1)c1ccc(Br)cc1,-5.14%
9,COc1ccc(C2=N/C(=C\c3cc(OC)c(OC)c(OC)c3)C(=O)O2)c(Cl)c1,-1.56%
10,O=C1c2ccccc2C(=O)N1CCC(=O)N1c2ccccc2Sc2ccccc21,-5.51%
11,N#Cc1ccc(C(=O)OCC(=O)Nc2ccc3c(c2)C(=O)c2ccccc2C3=O)cc1,-21.3%
12,O=C(O)CCC(=O)N1CCC(c2nc3ccc(Cl)cc3[nH]2)CC1,1.09%
13,O=C(CSCc1cc2cccc3c2n(c1=O)CCC3)NCc1ccncc1,8.05%
14,O=S(=O)(NCc1ccccc1)c1cccc(S(=O)(=O)NCc2ccccc2)c1,4.17%
15,Cc1ncccc1-c1ncn(-c2ccc(Nc3nccc(-c4cc(F)cc(N5CCOCC5)c4)n3)cc2)n1,-3.6%
16,CCN1CCN(c2cc(Nc3cc(OC)c(OC)c(OC)c3)c3c4c(onc24)-c2ccccc2C3=O)CC1,5.58%
17,c1ccc(CNc2nc3ccccc3n2CCOc2ccccc2)cc1,-21.7%
18,Cc1[nH]c2ccccc2c1CCNC(=O)/C(=C/c1ccccc1)NC(=O)c1cccc(Br)c1,2.37%
19,c1ccc(N2CCN(c3nc(NCc4nc5ccccc5[nH]4)c4ncn(-c5ccsc5)c4n3)CC2)nc1,68% (active)
20,COc1c(C)c2c(c(O)c1C/C=C(\C)CCC(=O)O)C(=O)OC2,39.5% (active) and 67.1% (active)
21,Fc1ccc(CNc2ccnc3c(-c4ccsc4)cnn23)cc1,-14.1%
22,COc1ccc(C(=O)Nc2nc(C(C)(C)C)cs2)c(OC)c1,-70.6%
23,CN1CCN(c2ccc(-c3nc4ccc(C(=O)NCc5ccccc5)cc4s3)cc2)CC1,3.92%

row,SMILES,inhibition
1,CCOC(=O)c1c(NC(=O)CSc2nnc(CNC(=O)c3ccc([N+](=O)[O-])cc3)n2CCc2ccccc2)sc2c1CCCCC2,-6.86%
2,Cc1nonc1CN(C)C(=O)c1cc(COc2cccc(C(F)(F)F)c2)on1,-10.6%
3,CN(CC(=O)N1CCOCC1)c1ncnc2scc(-c3ccc(F)cc3)c12,2.08%
4,Clc1nc(NCCN2CCOCC2)c2ncn(-c3ccccc3)c2n1,-5.11%
5,O=C(c1nc2ccc(Cl)cn2c1CNCCn1cccn1)N1CCc2ccccc2C1,7.89%
6,N#Cc1c(NC(=O)/C=C/c2cccc([N+](=O)[O-])c2)sc2c1CCCC2,-1.55%
7,Cc1nc(NC(=O)CSc2nnc(-c3ccccc3)n2C)sc1C,9.15%
8,CCCn1c(=N)c(C(=O)OCC)cc2c(=O)n3cc(C)ccc3nc21,1.52%
9,Cc1cc(Nc2ccc(N3CCOCC3)cc2)nc(NCc2ccc3c(c2)OCO3)n1,38.4% (active)
10,O=[N+]([O-])c1ccc(OCc2nnc(SCCN3CCOCC3)n2-c2ccccc2)cc1,3.41%
11,O=C(c1cn2c(n1)sc1ccccc12)N1CCCC1,37.1% (active)
12,CCOC(=O)CSC1=C(C#N)C(c2sccc2C)CC(=O)N1 (stereo not given),56.8% (active)
13,CCc1ccccc1NC(=O)NCCNc1cc(-n2nc(C)cc2C)nc(C)n1,-1.06%
14,CC(C)n1cnc2c(NCCOc3ccccc3)nc(-c3ccc(C(=O)NC4CC4)cc3)nc21,13.6%
15,O=C(NCC1CCCN(Cc2cccn2-c2ncccn2)C1)c1n[nH]c2ccccc12 (stereo not given),33.7% (active)
16,Cc1cc(NC(=O)c2ccccc2Br)ccc1O,77% (active)
17,O=S(=O)(Nc1cccc2cccnc12)c1ccc(S(=O)(=O)N2CCCCC2)cc1,23.6%
18,COc1ccc2cc(C#N)c(SC)nc2c1,33.8% (active)
19,CNC(=O)COC(=O)c1c(Cl)cccc1Cl,-0.51%
20,Cc1ccc(Nc2ncccc2C(=O)N2CCCC2)c(C)c1,-3.43%
21,COc1ccc(NC(=S)Nc2ccccc2C(C)=O)cc1,8.25%
22,COC1CCN(c2ncn(-c3ccc(Nc4nccc(-c5cncc(N6CCOCC6)c5)n4)cc3)n2)CC1,51.5% (active)
23,Cc1ccc2cccc(SCC(=O)Nc3ccc(Br)cc3)c2n1,17.4%

row,SMILES,inhibition
1,O=C(Nc1ccc(-c2nc3cc(Cl)ccc3o2)cc1)c1ccc(-c2ccc(Cl)cc2)o1,-100%
2,O=C(/C=C/c1ccc(F)cc1)NCCCCNC(=O)/C=C/c1ccc(F)cc1,-6.73%
3,COCCNc1nc(-c2ccc(C)cc2)ccc1C(=O)N1CCN(C)CC1,-12%
4,O=C(Oc1cccc(NC(=O)c2ccccc2Cl)c1)c1ccc(Br)c(S(=O)(=O)N2CCCCC2)c1,41.8% (active)
5,Cn1nccc1C(=O)N1CCC[C@@H]2CN(C(=O)Cc3ccc(F)cc3)CC[C@H]21,6.31%
6,O=C(CN1C(=O)[C@H]2CCCN2C(=O)c2ccccc21)NCc1ccccc1F,2.44%
7,CCN(CC)S(=O)(=O)c1ccc(N2CCc3ccccc32)c([N+](=O)[O-])c1,-8.71%
8,COc1ccc(-c2nc(N)c3[nH]cnc3n2)cc1,-34%
9,CC(=O)Oc1cccc(N2C(=O)c3ccc(-c4nc5ccccc5o4)cc3C2=O)c1,-6.42%
10,CCOC(=O)Nc1c(C(=O)OC)[nH]c2ccc(C)cc12,-2.73%
11,Cn1c(=O)c(=O)n(C)c2cc(S(=O)(=O)N3CCCc4ccccc43)ccc21,-1.32%
12,CCOc1ccc(C(=O)Nc2sc3c(c2C(N)=O)CC(C)CC3)cc1 (stereo not given),2.83%
13,COCCCNc1ncnc2ccc(I)cc12,29.9%
14,Cc1cccc(CC(=O)Nc2cnn(-c3cccc(C(=O)N(C)Cc4ccon4)c3)c2)c1,8.24%
15,COc1ccc(-n2ncc3c(N4CCCC(C)C4)ncnc32)cc1 (stereo not given),94.8% (active)
16,CCOc1ccc(N(C)S(=O)(=O)c2ccc3[nH]cc(C(=O)NCc4cccnc4)c(=O)c3c2)cc1,3.1%
17,CCOc1cc(C(=O)OCc2cc(C(C)=O)ccc2OC)cc(OCC)c1OCC,-5.65%
18,CCOC(=O)C1CCN(S(=O)(=O)c2cc(Br)ccc2OCC)CC1,0.17%
19,CCOc1cc(/C=C2/C(=N)N3N=C(CC)SC3=NC2=O)cc(Cl)c1OCCOc1ccccc1,-11.5%
20,Oc1ccc(-c2cnc3c(NCc4ccco4)nccn23)cc1,-72.4%
21,CN(c1ncnc2c1cnn2-c1ccc(Cl)cc1)C1CCCCC1,63.9% (active)
